A selection: hits, their analogues and other compounds. The true share with any hit is near 3.6%.
mHTT CaM bind – disrupts binding of mutant huntingtin to calmodulin; P42858; AlphaScreen His-mHTT/GST-CaM binding, luminescence; inhibition, % at 15 µM; 190,000 compounds, 3.6% hits; AID 1671202
Pf apPOL block – Pf-apPOL DNA polymerase inhibition; Recombinant Pf-apPOL, molecular beacon fluorescence, 1.5 h; inhibition, % at 10 µM; 210,000 compounds, 0.25% hits; AID 1794808
A number is an active result; n = inactive; x = no result given; ! = a repeat was not active. Rule as the data show it: active = inhibition above about 50%; inactive = the rest.

SMILES	mHTT CaM bind	Pf apPOL block
Cc1ccc(NC(=O)N2CC3CCCN3c3ccccc32)c(C)c1 (configuration not stated)	67.1	n
CNC1C(O)C(NC)C2OC3(O)C(=O)CC(C)OC3OC2C1O (configuration not stated)	x	83
Cc1c(Cl)cccc1NC(=O)CCN1CCN(C/C=C/c2ccccc2)CC1	50.3	n
Cc1ccccc1N=c1oc2ccccc2cc1C(N)=O	n	n
COc1ccc(Nc2cc(N3CCOCC3)c3noc4c3c2C(=O)c2ccccc2-4)cc1	n	n
CCC(=O)N1CCc2c(c(C(=O)NCc3ccc(Cl)cc3)nn2C)C1	81.4	n
Nc1cc(C(=O)Nc2ccc3c(c2)OCCO3)ccc1N1CC2CC(C1)c1cccc(=O)n1C2 (configuration not stated)	n	n
COc1ccccc1C(=O)N1CCCC1c1nc(-c2ccc(C)cc2)no1 (configuration not stated)	n	n
COc1ccc(OC)c(C2C(=C(O)c3ccccc3)C(=O)C(=O)N2CCN(C)C)c1 (configuration not stated)	n	n
COc1ccc2cc3cc(C(=O)NCc4ccc(F)cc4)sc3nc2c1	n	n
COc1ccc(C2=NN3C(C2)c2ccccc2OC32CCCCC2)cc1OC (configuration not stated)	n	n
COc1cccc(CNc2cccc(F)c2)c1	n	n
COc1ccc(Cl)cc1NC(=O)N1CCN(Cc2nc(-c3ccco3)cs2)CC1	64	n
Cc1ccc(C)c(CNC(=O)c2cn3c(n2)CCCC3)c1	n	n
COc1ccc(S(N)(=O)=O)cc1	n	n
COc1cc(C=C2C(=O)OC3(CCCCC3)OC2=O)cc(OC)c1OC	n	n
CCOC(=O)c1sc2nc(SCc3ccccc3)nc(-c3ccc(Cl)cc3)c2c1N	x	n
Cc1cc(-c2nnc(NC(=O)c3ccc(S(=O)(=O)N(C)C)cc3)o2)c(C)o1	58	n
N#CC1=C(N)OC2=C(C(=O)CC(c3ccccc3)C2)C1C1CCCCC1 (configuration not stated)	60!	51!
CCCCNC(=O)c1c(Cl)nc(Cl)c([N+](=O)[O-])c1Cl	94	n
Cc1cc(C)nc(Nc2nc(CC(=O)NCc3ccccn3)cs2)n1	n	n
CCCCc1[nH]nc2c1C(c1ccc(OCCN3CCOCC3)c(OCC)c1)C(C#N)=C(N)O2 (configuration not stated)	n	n
CCOc1cccc2c1OC(c1ccc(F)c(F)c1)N1N=C(c3ccco3)CC21 (configuration not stated)	n	n
Cc1cccc(-n2c(SCc3ccc(Cl)cc3)nc3[nH]ncc3c2=O)c1	79	n
CC(C)CN1CCn2cc(C(=O)N3CCN(c4ccc(F)cc4)CC3)nc2C1	91.4	n
SMILES	mHTT CaM bind	Pf apPOL block
O=C(Nc1nc(-c2ccccc2)cs1)c1ccccc1	n	n
CC(C)C(=O)NC(c1ccc(Cl)cc1)c1ccc2cccnc2c1O (configuration not stated)	94.6	n
COc1cc(C(=O)N2CCN=C2SC)cc(OC)c1OC	n	n
Cc1ccc(-c2noc(C3CCN(CC(=O)Nc4ccc(F)cc4F)CC3)n2)cc1	n	n
NNc1nc(N)c2c(n1)-c1ccccc1CC21CCCCC1	100	n
CC12CCC(C1)C(C)(C)C2OCC(O)CN1CCN(c2cccc(C(F)(F)F)c2)CC1 (configuration not stated)	65.2	n
O=C(Nc1ccc([N+](=O)[O-])cc1)c1ncn[nH]1	88	n
Cn1c(CC2CCN(C(=O)c3ccccc3Cl)C2)nc2cccnc21 (configuration not stated)	n	n
O=C1c2ccccc2C(=O)N1c1ccc(N2C(=O)c3ccccc3C2=O)c(Cl)c1	n	n
O=C(CSc1nccn1-c1cccc(Cl)c1)Nc1cccc(C(F)(F)F)c1	61	n
c1cncc(CCNc2ncnc3c2CCC3)c1	n	n
CN(C)C(=NS(=O)(=O)c1cccs1)c1ccccc1	n	n
N#C/C(=C\c1ccc(-c2cc(Cl)cc(Cl)c2)o1)c1nn(CCO)c(N)c1C#N	58	n
O=C(CN1CCC2(CC1)N=C(c1ccc(Cl)cc1)C(=O)N2)Nc1ccc(F)c(F)c1	n	n
CN1CCN(CCCNC(=O)c2ccc(CS(=O)(=O)Cc3ccc(Cl)cc3)o2)CC1	n	n
COc1ccc(C(C)NC(=O)CN(c2ccc([N+](=O)[O-])cc2)S(=O)(=O)c2ccccc2)cc1 (configuration not stated)	n	n
CCOc1cc(-c2ccc(O)c(O)c2)cc(=O)c2c(C)oc(C)c12	n	n
CC(=O)N1CCc2cc(Br)cc(S(=O)(=O)CC(=O)Nc3ccccc3C)c21	n	n
Nc1ccc(Cl)c2c1C(=O)c1ccccc1C2=O	59	n
COc1cc(-c2c(C#N)c(N)n3c(nc4ccccc43)c2C#N)ccc1OCC#N	69	n
Fc1ccc(CN2CCc3nc(Nc4ccc5c(c4)OCO5)ncc3C2)c(F)c1	n	n
CC1CCc2onc(C(=O)N(CCN(C)C)Cc3ccco3)c2C1 (configuration not stated)	n	n
COc1ccc(Cl)cc1NC(=O)Nc1nc(CSC)cs1	n	n
COc1ccc(C2CC(=O)NC(Nc3nc(C)c4ccc(C)cc4n3)=N2)cc1 (configuration not stated)	68	n
Clc1cccc(N2CCN(c3ncnc4c3nc3n4CCCC3)CC2)c1	n	n
SMILES	mHTT CaM bind	Pf apPOL block
COc1cc(C=O)cc(Cl)c1OCc1cccc(F)c1	n	n
CCCn1c(C2CCN(C(=O)c3ccc(C(F)(F)F)cc3)C2)nc2cccnc21 (configuration not stated)	n	n
CN1CCN(C(=O)c2ccc(SCc3cccnc3)c([N+](=O)[O-])c2)CC1	n	n
Clc1ccccc1-c1cn2ccsc2n1	n	n
COc1cccc(NC2=CC(=O)CC(c3ccccc3)C2)c1 (configuration not stated)	n	n
N#CC1=C(N)OC2=C(C(=O)CC(c3ccccc3)C2)C1c1cccc(F)c1 (configuration not stated)	n	n
Cc1cccc(C(=O)NC(Nc2ccc([N+](=O)[O-])cc2)C(Cl)(Cl)Cl)c1 (configuration not stated)	n	n
COc1ccc(C(=O)N2CCc3c(nc4cc(-c5ccccc5)[nH]n4c3=O)C2)c(OC)n1	56	n
O=C(Cc1cccc(F)c1)Nc1nnc(C2CC(=O)N(c3ccccc3)C2)o1 (configuration not stated)	n	n
Nc1ccc(C23CC4CC(CC(C4)C2)C3)cc1	58.5	n
COc1ccc(NC(=O)c2c(NC(=O)CN3CCCC3)sc3c2CCC3)c(OC)c1	n	n
Cc1noc(CNC(=O)C2CCN(C(=O)c3ccc4nsnc4c3)CC2)n1	n	n
O=C(Nc1cc(-c2ccccn2)no1)c1ccc(Cl)cc1	n	n
O=C(Nc1nnc(-c2ccc(Br)s2)o1)c1cccs1	n	n
CCCN(CCC)C(=O)c1cccc([N+](=O)[O-])c1C	n	n
O=C(CSC1CCCC1)NCCOc1ccc(-c2ccccn2)nn1	100	n

Source: PubChem BioAssay (University of Kansas High Throughput Screening Laboratory)
